Compounds with a hit are over-represented: about 1.5% of the library has one in this group of screens.
S1P2 ag: activates the human S1P2 receptor | S1P2-expressing cell line, agonist reporter read-out | AID 729 | O95136 | 97,000 tested, 0.46% active | activation, % at 4.5 µM; in the data active = activation above about 16%;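 note: 0% = vehicle low control and 100% = maximal reference agonist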
Target sequence (O95136 whole entry, looked up): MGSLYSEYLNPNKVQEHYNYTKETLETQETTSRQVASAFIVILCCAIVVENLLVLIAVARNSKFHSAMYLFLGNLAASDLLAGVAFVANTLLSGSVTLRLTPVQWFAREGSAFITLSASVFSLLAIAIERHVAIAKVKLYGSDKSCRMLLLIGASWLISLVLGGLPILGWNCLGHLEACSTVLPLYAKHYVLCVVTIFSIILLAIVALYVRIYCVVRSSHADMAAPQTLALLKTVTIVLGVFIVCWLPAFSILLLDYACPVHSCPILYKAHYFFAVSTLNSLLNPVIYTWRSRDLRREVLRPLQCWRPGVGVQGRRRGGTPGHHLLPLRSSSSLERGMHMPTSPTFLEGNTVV
GALR2 ag: GALR2 (human) receptor agonism; O43603; GALR2-expressing cells, agonist activation read-out; activation, % (test concentration not listed); 140,000 tested, 0.48% active; in the data active = activation above about 5%, passing the limit was not always enough;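 note: 0% = vehicle buffer wells and 100% = reference agonist at full effect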
S1P2 antag: blocks the human S1P2 receptor. cell-based S1P2 antagonist assay, inhibition at 5 uM. inhibition, % at 5 µM. 97,000 tested, 0.21% active. AID 736; in the data active = inhibition above about 45%;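 note: CRE beta-lactamase reporter cells expressing human S1P2 stimulated with S1P; 0% = agonist at EC80 alone and 100% = agonist plus reference antagonist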
CD11b adhes inh: CD11b/CD18-fibrinogen binding inhibition. inhibition, % at 10 µM. K562 CD11b/CD18 adhesion to fibrinogen, ATPlite luminescence; Mn2+ added to activate the integrin. 93,000 tested, 0.54% active. AID 1497. P05107+P11215;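 active = primary inhibition of 50% or more at 10 µM, then 40% or more on retest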
CD11b adhes enh: increases human CD11b/CD18 adhesion to fibrinogen. P05107+P11215. K562 CD11b/CD18 adhesion to fibrinogen, ATPlite luminescence. activation, % at 10 µM. 93,000 tested, 0.07% active;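 active = 10 µM primary screen giving 50% or more activity, confirmed by 40% or more on retest at that dose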
GALR2 blocker: blocks the human galanin receptor 2 | AID 828 | inhibition, % at 4 µM | GALR2-expressing cells, antagonist mode | 140,000 tested, 0.39% active | O43603; in the data active = inhibition above about 27%;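 note: cells stimulated with galanin 1-16 at roughly its EC80; 0% = agonist challenge control and 100% = basal control without agonist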
Active calls of the source: *; · = no result shown.

SMILES	S1P2 ag	GALR2 ag	S1P2 antag	CD11b adhes inh	CD11b adhes enh	GALR2 blocker
CCOC(=O)c1c(NC(=O)Cn2nc(C(F)(F)F)cc2C)sc(C)c1C	·	0	·	-4	8	-3
Cc1ccc(C(=O)N/C(=C\c2cccs2)C(=O)NCc2cccnc2)cc1	·	-1	·	·	·	17
C/C(=N\NC(=O)c1ccncc1)c1cc2ccccc2oc1=O	·	0	·	·	·	5
Cc1ccc(S(=O)(=O)Nc2ccc3nc(C)sc3c2)cc1	-3	0	6	47	-8	15
CC(C)n1c(SCC(=O)Nc2nc3ccccc3s2)nc2c1c(=O)n(C)c(=O)n2C	19*	-2	-38	·	·	-6
O=C(Nc1ccccc1)Nc1cc(Cl)cc(Cl)c1	-4	-2	-17	56*	-4	21
O=C(NC(=S)N1CCN(c2ccc(C(F)(F)F)cc2[N+](=O)[O-])CC1)c1cccs1	·	-2	·	27	-5	9
Cc1ccc(C(=O)NCC(=O)OCC(=O)NC2CCS(=O)(=O)C2)cc1C (stereo unspecified)	·	0	·	·	·	2
Cc1ccc(-n2nc3c(c2NC(=O)c2ccc(S(=O)(=O)N4CCOCC4)cc2)CSC3)c(C)c1	-13	-1	21	-10	80*	-2
CC(C)CCSc1nc2c(c(=O)[nH]c(=O)n2C)n1CCCc1ccccc1	-2	-3	-11	41	5	2
O=C(Nc1nnc(C(F)(F)F)s1)C1COc2ccccc2O1 (stereo unspecified)	-3	-2	-38	84*	-5	-6
Cc1nc2ccccc2cc1OCc1ccc(Cl)cc1	-3	0	70*	96	-9	20
Clc1ccc(CSc2nnnn2-c2ccc3c(c2)OCO3)c(Cl)c1	-7	-3	-5	27	0	12
CC(C)c1noc2ncc(C(=O)c3cc(Cl)cc(Cl)c3O)cc12	-1	0	-28	95*	-11	-3
O=c1ccn(Cc2ccc(F)cc2)c2ccnc(C(F)(F)F)c12	·	-1	·	·	·	13
NC(=S)c1cc2ccc(O)cc2oc1=O	38*	14*	-52	-2	-8	-1
O=C1C2C3C=CC(C3)C2C(=O)N1/N=C/c1cn(Cc2ccccc2)c2ccccc12 (stereo unspecified)	-1	-1	4	·	·	0
CN1C(=O)/C(=C/c2ccccc2OCc2ccccc2)NC1=S	·	0	·	·	·	-10
O=C(c1cnc2n(c1=O)CCS2)N1CCN(c2ccc([N+](=O)[O-])cc2)CC1	-4	-2	-3	-16	4	-2
Cc1snc(S(=O)(=O)/C(C#N)=N/Nc2cccc(C(F)(F)F)c2)c1C#N	-1	-1	2	90*	-6	-18
CCCOc1ccc(Cn2c(=O)oc3ccc(C)cc32)cc1OC	29*	0	9	·	·	4
CC1CCC(C(C)C)C(OC(=O)CSc2nc(N)cc(=O)[nH]2)C1 (stereo unspecified)	0	0	-11	·	·	-13
Cc1ccc2nc(-c3ccc(NS(=O)(=O)c4ccc(F)c(F)c4)cc3)sc2c1	·	2	·	·	·	5
N#C/C(=C\c1ccc(Oc2ccc(C(F)(F)F)cc2[N+](=O)[O-])cc1)c1nc2ccccc2[nH]1	-3	-1	-12	3	82*	3
CCOC(=O)/C=C/C(=O)Nc1nccs1	·	1	·	·	·	7
SMILES	S1P2 ag	GALR2 ag	S1P2 antag	CD11b adhes inh	CD11b adhes enh	GALR2 blocker
Cc1cccc(-n2c(SCc3cc(=O)n4c(C)cccc4n3)nc3[nH]ncc3c2=O)c1	17*	-2	-30	7	-2	3
O=[N+]([O-])c1cc(S(=O)(=O)Nc2cccc(C(F)(F)F)c2)ccc1-n1nnc2ccccc21	-7	-1	-10	95*	-7	3
CCOc1cc(C(=O)CSc2nnc(CNc3ccc(Cl)cc3)o2)ccc1NC(=O)CC	10	7.8*	47*	14	-1	27
CCc1ccc(NC(=O)C2(c3ccccc3)CC2(Cl)Cl)cc1 (stereo unspecified)	25*	-2	4	·	·	5
CCn1cc(C(=O)O)c(=O)c2cc(F)c(N/N=C/c3ccccc3[N+](=O)[O-])cc21	·	1	·	·	·	-6
O=C(Nc1ccccc1C(F)(F)F)c1cc2ncc(CCCl)cn2n1	·	0	·	·	·	-4
CN1CCN(C(=O)c2ccc(CSc3ccc(Cl)cc3)cc2)CC1	·	0	·	76*	-2	-1
COc1ccccc1-c1noc(CCC(=O)Nc2cc(C(F)(F)F)ccc2Cl)n1	-4	-1	6	9	-4	-7
COCCn1c(N)c(C(=O)NCC2CCCO2)c2nc3ccccc3nc21 (stereo unspecified)	6	5	-19	14	-2	3
O=C(CCNC(=O)Cn1ccc2ccccc2c1=O)NCCc1ccc(Cl)cc1	·	0	·	·	·	-2
CCOCCSc1nc2c(c(-c3cccs3)c1C#N)CC/C2=C/c1cccs1	·	5.1*	·	4	5	-3
C=CCn1c(NS(=O)(=O)c2ccccc2)c(S(=O)(=O)c2ccc(C)cc2)c2nc3ccccc3nc21	·	3	·	96*	-10	-7
CS(=O)(=O)N(Cc1ccc(Cl)cc1)c1ccc(C(=O)N/N=C/c2cc3ccccc3nc2Cl)cc1	·	-2	·	·	·	0
CNC(=O)COC(=O)c1ccc(-c2nc3ccccc3s2)s1	0	-1	10	64*	11	-8
COc1ccc(-c2nc3ccccn3c2NCc2ccc3c(c2)OCO3)cc1	-8	-4	-14	·	·	3
Cc1cccc(Nc2nc(NCCCN3CCOCC3)nc(N)c2[N+](=O)[O-])c1	·	1	·	·	·	-32
COc1ccc(NC(=O)Cn2nnc(C(=O)NCc3ccccc3OC)c2N)cc1Cl	-7	1	47*	-55	7	7
COCCNCC(=O)Nc1ccccc1Sc1ccccc1	·	-1	·	23	6	-2
Cc1ccc(Nc2nnc(SCC(=O)Nc3ccc(S(=O)(=O)N4CCOCC4)cc3)s2)cc1	-9	-3	2	52*	-2	6
COc1ccc(OC)c(NC(=O)CSc2nc3c(c(=O)n(C)c(=O)n3C)n2C)c1	17*	0	-42	-10	-2	7
CCOc1ccc(CN(C)CC(=O)Nc2ccc([N+](=O)[O-])cc2Cl)cc1	·	-1	·	66	6	3
COCCn1c(C)cc(C2=NNC(=Nc3ccc(OC)cc3)SC2)c1C	-9	-1	-1	23	81*	-8
CN(c1ccccc1)c1ccc(/C=C/[N+](=O)[O-])cc1	·	5.5*	·	·	·	24
CCOC(=O)N1CCN(C(=O)CSCc2ccccc2Cl)CC1	·	-1	·	·	·	-9
O=C(Nc1ccc(F)cc1)c1ccc(CSc2ccccc2)o1	·	-2	·	97*	-10	7

Compound activity deposited in PubChem by several laboratories.
